Reference: the supplement of paper PMC6555819

Tested on: LXRb:RXRa (NR concentration 270 nM, RXRa partner concentration 90 nM)
Assay: PBM binding z-score (relative to random genomic background probes); higher = stronger binding; sequences stand for … in GC…GCGATTGACAGCGTAGAATGAAGG
Protocol: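 Protein-binding microarray (Agilent 4x180K custom design, double-stranded 60-nt probes: 5' GC cap, 34-nt variable region, 24-nt constant primer region; full probe sequence given). Purified or IVT nuclear receptor:RXRα heterodimers (3:1 NR:RXRα, mostly 270:90 nM) or homodimers were incubated for 1 h in PBS with 2% milk and no ligand, then detected with Alexa488 antibodies. Fluorescence from o1-orientation probes (~5 replicates averaged) was converted to z-scores against 500 random hg19 background probes. Variable regions are seed direct-repeat (DR0–DR5) sites, all their single-nucleotide variants and half-site ablations.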

Sequence | PBM binding z-score
CGAACTAGGTCAAGGACAGTAAATCTCCGCACGC | 1.45
TGTCAACGTTCAAAGGTAACGTAAGTATCCACAC | 0.759
TATAAAGGGTCAAAGGCCAGAGTACGAATGTCGA | 5.24
TTGCCTAGGTCATTGGGCCAGTATAGTACGCATC | 2.28
CGTTCAAGGTCAAAGGTCAGTGAAGAGATGACGG | 6.76
AGTCAAACTTCAGGACGAGGTAACGTAAAGCACG | -0.266
CCTAGCAGGCCAATCTAGGTCACTCAAGGCTTGA | 1.24
TAGCCTAGGTCATGCGGCCCAGTATAGTGTCGGC | 1.69
AGTCAAAGTTTATCTAGGTAACGTAAGATATGCT | 0.175
CGTCAAAGTTCAAGGTCACGTAACAGAAAGCAGC | 5.52
CCTACTGGGCCAAAAAGGTCATTGATGCCGATAA | 3.74
AATAAAGGGTCATCGTAGGCCAGAGTACGCACAG | 5.46
CCTCGGAGGACAACAGGAGGTCATAGCTGCCAGA | 3.15
GGAACGAGGTCAAAGTTGATAGCATCTGTCGACG | 5.45
CGAACTAGGTCTAAGGACAGTGAAAGGCGACGTA | -0.844
CAAACTAGTTCAAGAGGTCAAAGTCCGCTTCCCG | 5.37
CCTCGGAGGACAGAAGGTCAAAGCTGTCCGCTTT | 3.1
CCTTACGGGTCCCTCCAGGTTATAGCATCGGAGT | -0.459
TCGCCTAGGTCATGGGCCAGTATACCACGCGAAC | 2.29
CCGAGAAGGTTACGAGGGGGCATTCAGTGCGAAT | 7.2
CGTCCAAGGTCGAAGGTCAGTGAAGAGATGACGG | 2.62
CCTACTCGGCCAAAAAGGTCATTGATGCCGATAA | 4.63
AATACAGGGTCACGAGGCCAGAGTAGGTACGAAT | 4.97
TCTAGTTGGTCACGGAGGTCCCACACGACGGGTA | 0.167
